Records with an inconclusive call do not appear. Calls of active or inactive are those of the source. Calls come from the whole dose curve.

Experiment [1] can be described thus: qHTS drug screen for cell cycle checkpoint inhibitors in PARPi-resistant BRCA-mutant ovarian cancer cell lines. (AID 1963452). To be noted: PEO1/OlaR viability, CellTiter-Glo luminescence, 96 h, stronger effect = lower value. The method, boiled down: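 PEO1, PEO4 and PEO1/OlaR ovarian cancer cells, 600 per well, exposed 96 h at 37C to a dilution series. Viability read by CellTiter-Glo luminescence, normalized to DMSO and empty wells; activity summarized as Z-AUC.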
On the technique in general: qHTS replaces the single test concentration by a dilution series.

Experiment [2] can be described thus: qHTS for identification of novel therapeutic agents for treatment of microphthalmiaassociated transcription factor (MiT) renal cell carcinoma (RCC) (AID 1963991). To be noted: CellTiter-Glo, 48 h, stronger effect = lower value. The method, boiled down: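 Curves over 11 concentrations were fitted to CellTiter-Glo luminescence, scaled between empty wells (0%) and DMSO (100%) viability. Cells were UOK109, UOK124 and UOK145 TFE3-fusion RCC lines at 500/well, exposed 48 hours at 37 C.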

Setting [3] is: measured here: PEO1 parental Z-AUC.
Where [4] appears, read: TFE3-RCC UOK109 viability, measured here: UOK109 Z-AUC.
The mark [5] stands for this setting: TFE3-RCC viability, measured here: UOK124 Z-AUC.
Where [6] appears, read: TFE3-RCC viability, measured here: UOK145 Z-AUC.

`O=C(O)C1CCCN(CCC=C(c2ccccc2)c2ccccc2)C1` (stereo unspecified): the values for the Z-AUC in experiment [1], in experiment [1] (setting [3]) and in experiment [1] (measured here: PEO4 Z-AUC) were 1.76 (inactive), 1.39 and 1.34, respectively.
Take `O=C(NCC1CN(c2ccc(N3CCOCC3=O)cc2)C(=O)O1)c1ccc(Cl)s1` (stereo unspecified): the Z-AUC in experiment [1] is -0.884 (inactive); in experiment [1] (setting [3]), -0.579; in experiment [1] (measured here: PEO4 Z-AUC), -0.444. The results for the z-score in experiment [2] (setting [4]), in experiment [2] (setting [5]) and in experiment [2] (setting [6]) were 0.607, 0.69 and 0.507, respectively.
On to `O=S(=O)(c1cccc2cnccc12)N1CCCNCC1`, for which the Z-AUC in experiment [1] is -0.00128 (inactive); in experiment [1] (setting [3]) it was -0.265; in experiment [1] (measured here: PEO4 Z-AUC) it was 0.443.
For `NC(=O)c1ccc2[nH]ccc2c1`, the Z-AUC in experiment [1] was -0.236 (inactive); in experiment [1] (setting [3]), -0.451; in experiment [1] (measured here: PEO4 Z-AUC), -0.798. Besides, the values for the z-score in experiment [2] (setting [4]), in experiment [2] (setting [5]) and in experiment [2] (setting [6]) were 0.214, 0.789 and -0.184, respectively.
Turning to `COc1cc2ncnc(Nc3cccc(Cl)c3)c2cc1OC`, the Z-AUC in experiment [1] is 0.0605 (inactive); in experiment [1] (setting [3]) it was 0.96; in experiment [1] (measured here: PEO4 Z-AUC), 0.239.
Consider `CC(=O)[C@H]1CC[C@H]2[C@@H]3CC=C4C[C@@H](O)CC[C@]4(C)[C@H]3CC[C@]12C`, for which the Z-AUC in experiment [1] was 1.05 (inactive); in experiment [1] (setting [3]), 0.974; in experiment [1] (measured here: PEO4 Z-AUC), 0.706. For the same compound, the results for the z-score in experiment [2] (setting [4]), in experiment [2] (setting [5]) and in experiment [2] (setting [6]) were 0.424, 0.52 and 0.375, respectively.
Regarding `Cc1c(-c2ccc(O)cc2)n(Cc2ccc(OCCN3CCCCCC3)cc2)c2ccc(O)cc12`, the Z-AUC was 1.04 (inactive) in experiment [1], 0.798 in experiment [1] (setting [3]) and 0.376 in experiment [1] (measured here: PEO4 Z-AUC). In addition, the z-score came out at 0.552 in experiment [2] (setting [4]), 0.408 in experiment [2] (setting [5]) and 0.653 in experiment [2] (setting [6]).
As to `CCN(CC)CCn1c(=O)c(Cc2ccc(OC)cc2)nc2ccccc21`, the Z-AUC is 0.658 (inactive) in experiment [1], 1.23 in experiment [1] (setting [3]) and 1.19 in experiment [1] (measured here: PEO4 Z-AUC). Besides, the figures for the z-score in experiment [2] (setting [4]), in experiment [2] (setting [5]) and in experiment [2] (setting [6]) were 0.411, 0.577 and 0.628, respectively.
Take `C[C@@H](CN1CC(=O)NC(=O)C1)N1CC(=O)NC(=O)C1`: the Z-AUC is 1.24 (inactive) in experiment [1], 1.43 in experiment [1] (setting [3]) and 0.873 in experiment [1] (measured here: PEO4 Z-AUC).
For `CCC(=O)O[C@]1(C(=O)CCl)[C@@H](C)C[C@H]2[C@@H]3CCC4=CC(=O)C=C[C@]4(C)[C@@]3(F)[C@@H](O)C[C@@]21C`, in that order: -0.206 (inactive), 0.492 and -0.658.
For `NC1(c2ccc(-c3nc4ccn5c(=O)[nH]nc5c4cc3-c3ccccc3)cc2)CCC1`, in that order: 0.493 (inactive), 0.0138 and -0.184.
In the same order, the values of `CCCCc1oc2ccc(NS(C)(=O)=O)cc2c1C(=O)c1ccc(OCCCN(CCCC)CCCC)cc1` are 0.47 (inactive), -0.173 and -0.237.
For `CCOC(=O)[C@H](CCc1ccccc1)N[C@H]1CCc2ccccc2N(CC(=O)O)C1=O`, the Z-AUC in experiment [1] was -0.332 (inactive); in experiment [1] (setting [3]), -0.731; in experiment [1] (measured here: PEO4 Z-AUC) it was -0.74.
For `CC(C)(C)NC(=O)[C@H]1CC[C@H]2[C@@H]3CC[C@H]4NC(=O)C=C[C@]4(C)[C@H]3CC[C@]12C`, in that order: 1.47 (inactive), 1.04 and 1.46.
Take `CCN[C@H]1C[C@H](C)S(=O)(=O)c2sc(S(N)(=O)=O)cc21`: the values for the Z-AUC in experiment [1], in experiment [1] (setting [3]) and in experiment [1] (measured here: PEO4 Z-AUC) were 1.11 (inactive), 0.588 and 0.622, respectively. For the same compound, the z-score stood at 0.833 in experiment [2] (setting [4]), 0.48 in experiment [2] (setting [5]) and 0.605 in experiment [2] (setting [6]).
For `NC(=O)c1cccc(N)c1`, the Z-AUC in experiment [1] is 1.42 (inactive); in experiment [1] (setting [3]) it was 1.33; in experiment [1] (measured here: PEO4 Z-AUC), 0.943.
For the compound `COc1cc2nc(N3CCCN(C)CC3)nc(NC3CCN(Cc4ccccc4)CC3)c2cc1OC`, the Z-AUC is 0.899 (inactive) in experiment [1], 0.933 in experiment [1] (setting [3]) and 0.922 in experiment [1] (measured here: PEO4 Z-AUC).
In the same order, the values of `O=C(O)c1ccc(-n2nc(-c3ccccc3O)nc2-c2ccccc2O)cc1` are 0.434 (inactive), -0.254 and -0.47.
As for `NNC(=O)c1ccncc1`, the Z-AUC in experiment [1] was 0.416 (inactive); in experiment [1] (setting [3]) it was 1.78; in experiment [1] (measured here: PEO4 Z-AUC), 1.56. Moreover, the figures for the z-score in experiment [2] (setting [4]), in experiment [2] (setting [5]) and in experiment [2] (setting [6]) were 1.86, 0.222 and 0.436, respectively.
For the compound `OCc1ccc(-c2nn(Cc3ccccc3)c3ccccc23)o1`, the Z-AUC is 0.562 (inactive) in experiment [1], 1.06 in experiment [1] (setting [3]) and 0.997 in experiment [1] (measured here: PEO4 Z-AUC).
In the same order, the values of `Nc1nc(=S)c2[nH]cnc2[nH]1` are 0.0206 (inactive), -0.887 and -1.01.
On to `Clc1ccccc1CN1CCc2sccc2C1`, for which the Z-AUC in experiment [1] is 0.114 (inactive); in experiment [1] (setting [3]), 0.0683; in experiment [1] (measured here: PEO4 Z-AUC) it was 0.329. The values for the z-score in experiment [2] (setting [4]), in experiment [2] (setting [5]) and in experiment [2] (setting [6]) were 0.71, 0.609 and 0.692, respectively.
In the case of `C[C@@H]1CN(c2c(F)c(N)c3c(=O)c(C(=O)O)cn(C4CC4)c3c2F)C[C@H](C)N1`, the Z-AUC in experiment [1] was 1.35 (inactive); in experiment [1] (setting [3]), 1.39; in experiment [1] (measured here: PEO4 Z-AUC), 1.15. Also, the values for the z-score in experiment [2] (setting [4]), in experiment [2] (setting [5]) and in experiment [2] (setting [6]) were 1.8, 2.67 and 1.6, respectively.
On to `Cc1ccc(S(=O)(=O)N[C@@H](Cc2ccccc2)C(=O)CCl)cc1`, for which the Z-AUC was 1.05 (inactive) in experiment [1], 1.44 in experiment [1] (setting [3]) and 1.24 in experiment [1] (measured here: PEO4 Z-AUC).
On to `COC(c1ccccc1)(c1ccccc1)[C@H](Oc1nc(C)cc(C)n1)C(=O)O`, for which the Z-AUC in experiment [1] was 1.02 (inactive); in experiment [1] (setting [3]) it was 1.24; in experiment [1] (measured here: PEO4 Z-AUC), 1.24. Moreover, the z-score in experiment [2] (setting [4]) worked out at 1.16; in experiment [2] (setting [5]), 0.918; in experiment [2] (setting [6]), 0.706.
With `CCCOc1ccc(C(=O)OCCN(CC)CC)cc1N`, the Z-AUC in experiment [1] is 1.6 (inactive); in experiment [1] (setting [3]), 1; in experiment [1] (measured here: PEO4 Z-AUC), 0.987.
In the same order, the values of `COC(=O)Nc1nc2ccc(S(=O)c3ccccc3)cc2[nH]1` (stereo unspecified) are 0.889 (inactive), 0.292 and 0.543.
